PubChem BioAssay AID1634 (National Center for Advancing Translational Sciences (NCATS), 2009)
In all, about 260,000 compounds went through this assay and about 150 (0.058%) were called active. Calls come from the whole dose curve; as a rule, active = well fitted inhibition curve with a large enough effect; inconclusive = small, poorly fitted or top-dose-only effect; inactive = no such curve, though single readings can be large or run the other way. The entries come from a sample that favours actives as a whole.

Biological target: Pyruvate kinase PKM (Homo sapiens) (UniProt P14618)
Sequence (P14618 whole entry, looked up, canonical isoform): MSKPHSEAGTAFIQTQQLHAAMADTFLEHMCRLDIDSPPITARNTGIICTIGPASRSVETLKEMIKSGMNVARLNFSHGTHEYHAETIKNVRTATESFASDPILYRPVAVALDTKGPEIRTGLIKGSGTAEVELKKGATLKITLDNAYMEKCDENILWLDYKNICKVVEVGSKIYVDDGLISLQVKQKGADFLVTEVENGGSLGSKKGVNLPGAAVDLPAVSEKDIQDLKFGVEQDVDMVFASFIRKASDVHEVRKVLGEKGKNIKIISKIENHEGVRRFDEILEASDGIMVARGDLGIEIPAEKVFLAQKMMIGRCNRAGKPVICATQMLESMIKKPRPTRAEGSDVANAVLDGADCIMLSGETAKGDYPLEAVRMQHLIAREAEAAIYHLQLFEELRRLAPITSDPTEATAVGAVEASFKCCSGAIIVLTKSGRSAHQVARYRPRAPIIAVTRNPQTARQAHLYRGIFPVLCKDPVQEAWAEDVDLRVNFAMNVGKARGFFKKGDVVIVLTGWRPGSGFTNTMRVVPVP
Assay: qHTS Assay for Inhibitors of Human Muscle isoform 2 Pyruvate Kinase; note: nearly all actives have a fitted effect of over 60% in size;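 for activity change, negative = inhibition: plate controls were uninhibited enzyme wells for no effect and no-enzyme wells for full effect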
Conditions: purified PKM2, ATP generation, Kinase-Glo luminescence; series mostly up to 57.5 µM; activity change, negative = inhibition: at the top concentration
Experimental: NIH Chemical Genomics Center [NCGC] Matthew G. Vander Heiden, M.D., Ph.D. [Harvard Medical School, 77 Avenue Louis Pasteur, Boston, MA 02115] […] ATP generation was detected in a coupled reaction by luciferase-mediated luminescence, an ATP-dependent process. […] The enzyme was assayed at an intermediate level of activity to screen for both inhibitors and activators.
NCGC Assay Protocol Summary: Three uL of substrate mix (at r.t.) in assay buffer (50 mM Imidazole pH7.2, 50 mM KCl, 7 mM MgCl2, 0.01% Tween 20, 0.05% BSA) was dispensed into white solid bottom 1,536 well microtiter plates so that the final concentrations of substrates in the assay were 0.1 mM ADP and 0.5 mM PEP. 23 nL of compound were delivered by a pin tool and 1 uL of enzyme mix in assay buffer (4 degree Celsius) was added. Plates were incubated at room temperature for 1 hour. Two uL of detection mix (Kinase-Glo, Promega; at 4 degree Celsius protected from light) was added and luminescence read by a ViewLux (Perkin Elmer) at 5 second exposure/plate. Data were normalized to the uninhibited and AC100 inhibition (no enzyme). To monitor activation, the first column contained a titration of the activator, NCGC00031955-01 (16-point 1:2 dilutions in duplicate starting at 57 uM) and the first 16 rows of column 4 contained 57 uM of NCGC00031955-01.
Potency is the fitted concentration of half-maximal effect.

Activity change, negative = inhibition, inactive:
O=C(CSc1nnc(-c2cccs2)n1Cc1ccccc1)N1CCc2ccccc2C1 147%
CCN(/N=C/c1ccccc1)c1cc(=O)n(C)c(=O)[nH]1 49.7%
CCn1c(SCC(=O)N/N=C/C=C/c2ccccc2[N+](=O)[O-])nnc1-c1ccccc1 37.3%
Cc1noc(C)c1S(=O)(=O)Nc1ccc(C(=O)N2CCN(c3ccc(F)cc3)CC2)cc1 51%
Cc1ccc(O)c(CNc2nc3ccccc3[nH]2)c1 -0.191%
Cc1ccccc1-c1nnn(CC(=O)c2ccc(S(=O)(=O)N3CCCC3)cc2)n1 216%
Cc1ccc(CCC(=O)Nc2ncc(Cc3cc(Cl)ccc3Cl)s2)o1 35.6%
COCc1cc(=O)[nH]c(SC)n1 -4.32%
Cc1nnc(SCC2=C(C(=O)O)N3C(=O)C(NC(=O)Cn4nc(C)c(Cl)c4C)C3SC2)s1 (centres undefined) 36.9%
Oc1ccccc1N1CCN(c2ncnc3sc(-c4ccccc4)cc23)CC1 42.3%
C=CCn1c(SCc2csc(C)n2)nc2scc(-c3ccc(C)o3)c2c1=O 84%
CCn1cc(C(=O)NCc2ccc3c(c2)OCO3)c2cc(OC)c(OC)cc2c1=O 47.2%
Nc1nc(SCC(=O)N2CCN(S(=O)(=O)c3ccc(Cl)cc3)CC2)n[nH]1 47.6%
C=CC(=O)c1ccc2ccccc2c1 65.1%
CC(C)Oc1ccc(CCC(=O)NNC(=S)NCc2ccccc2)cc1 8.22%
N#Cc1nc(COc2ccc(Cl)cc2)oc1N1CCCC1 42.1%
CS(=O)(=O)Nc1cccc(C2=NN(S(=O)(=O)c3ccccc3)C(c3cccs3)C2)c1 (centres undefined) 40.6%
O=C(CCSCCc1ccccn1)Nc1nccs1 30.4%
CCOc1cc(/C=N/O)ccc1OCc1ccccc1F 42.2%
COc1c(O)ccc2c1CN1CCc3cc4c(cc3C1C2)OCO4 (centres undefined) 40.9%
COc1ccc(C(=O)CCc2ccccc2O)c(OC)c1 30.3%
CNC(=O)COc1ccc(S(=O)(=O)Nc2ccccc2)cc1 85.6%
C(=N\N1CCN(c2ccccn2)CC1)/C1=C(N2CCOCC2)C(=C/c2ccccc2)/CC1 112%
COc1cccc(C(=O)NNS(=O)(=O)c2ccc(F)cc2)c1 18%
Cc1ccc(C(=O)Cn2cc([N+](=O)[O-])nc2C)cc1 38.1%
Cc1ccc(CNC(=O)C2CC(c3ccccc3[N+](=O)[O-])=NO2)o1 (centres undefined) 53.9%
O=c1cc(CO)oc(C(Nc2cccc(C(F)(F)F)c2)c2ccccn2)c1O (centres undefined) 61%
COc1ccc(-n2c(SCC(=O)NCc3cccs3)nnc2-c2ccoc2C)cc1 -1%
Cc1ccc(-c2nn(-c3ccccc3)cc2CN(Cc2ccccc2)C(=O)CCC(=O)O)o1 53.1%
Cc1cc(C)c2nc(-c3ccco3)cc(C(=O)O)c2c1 55%
Cc1ccc(-n2nc(-c3ccco3)cc2C(=O)NCc2cccnc2)cc1 49.8%
N#CCC(=O)N/N=C/c1cn(Cc2ccc3ccccc3c2)c2ccccc12 48.6%
CC(C)(C)C1C/C(=C/c2ccco2)C(=O)/C(=C/c2ccco2)C1 (centres undefined) 31.3%
CN1CCN(c2ccc(S(=O)(=O)Nc3ccccc3)cc2[N+](=O)[O-])CC1 30.1%
Cc1ccc(NS(=O)(=O)c2ccc3c(c2)oc(=O)n3C)c(C)c1 33.2%
COc1ccc2c(c1)C=CC1(O2)N(CCO)c2ccccc2C1(C)C (centres undefined) 31.4%
O=C(Cc1cccs1)Nc1nnc(C2CC2)s1 54.7%
Cc1nc2nc(COc3ccccc3)[nH]n2c(=O)c1Cc1ccccc1 24.6%
CCCc1nc2ccccc2c(=O)n1/N=C/c1ccc(O)c(O)c1 36.2%
COc1ccccc1C(=O)NCc1nnc(SC(C)C(=O)Nc2nccs2)n1C (centres undefined) 34.9%
COc1ccc(-c2ccc(CCC(=O)O)n2NC(=O)c2ccc(C(C)(C)C)cc2)cc1 52.2%
Oc1ccccc1CNc1ncc(Br)cc1Br 80%
N/C(=N\S(=O)(=O)c1cc(C(F)(F)F)cc(C(F)(F)F)c1)c1cccs1 58.3%
Cc1ccc2nc(C)cc(N/N=C/c3ccc(F)cc3)c2c1 80.3%
COc1ccccc1-n1cnc2cc(NS(=O)(=O)c3ccccc3)ccc21 48.5%
COc1ccc(SC[C@H](Cc2ccccc2)N2CCN(CCc3ccccc3)CCC2=O)cc1 33%
COc1ccc2[nH]c3c(=O)n(Cc4ccco4)cnc3c2c1 47.6%
Fc1ccccc1CNC(=S)Nc1ccc(Cl)cc1 38.9%
Cn1c(-c2ccc(F)cc2)cnc1SCC(=O)NCc1ccco1 58.6%
O=c1cc(Cn2nnc(-c3ccc(Cl)cc3)n2)nc2sccn12 160%
O=C(CCC(=O)n1ncc2ccccc21)NCc1ccccc1Cl -5.26%
NC(=S)c1ccc(C(N)=S)o1 86.5%
Cc1ccc(NN=Nc2nc3c([nH]2)c(=O)n(C)c(=O)n3C)cc1 44.6%
Nc1nnc(SCC(=O)NC2CCCc3ccccc32)s1 (centres undefined) 32.8%
O=S(=O)(c1ccc(Br)cc1)n1ccc2ccccc21 31.3%
Oc1ccc2nc(Cc3ccccc3)[nH]c2c1 36.4%
CCOc1ccc(S(=O)(=O)Nc2nc3cc(OC)ccc3s2)cc1 34%
O=c1ccc2cc(S(=O)(=O)Nc3ccccc3F)ccc2o1 33.2%
Cc1cccc(CSc2nc3c(c(=O)n2C)SCC3)c1 61.3%
CC(C)(C)c1ccc(C(=O)NCCn2c(N)c(C#N)c3nc4ccccc4nc32)cc1 33.8%
Cn1ncc(N2CCN(S(=O)(=O)c3ccc(Br)cc3)CC2)c(Cl)c1=O 58.5%
O=C(CSc1nnc(-c2ccc([N+](=O)[O-])cc2)o1)Nc1ccccn1 38.2%
CCS(=O)(=O)Nc1ccc(C2=NN(C(C)=O)C(c3cccs3)C2)cc1 (centres undefined) 97.2%
O=C(NCc1cccs1)C1CCN(S(=O)(=O)c2ccc(Cl)cc2)CC1 64.3%
O=C(/C=C/c1ccc(Cl)cc1Cl)c1cccnc1 30.2%
O=C(COc1ccccc1[N+](=O)[O-])N/N=C/c1ccc[nH]1 40.2%
COc1cc(/C=N\Nc2nc(-c3cccs3)c(NC(C)=O)s2)ccc1O 67.4%
Brc1c(CSc2nncc3ccccc23)nc2ccccn12 60.8%
Cc1cccc(C)c1NC1=NC(=S)N(c2ccc(N(C)C)cc2)C1(C)C -8.9%
CN(C)S(=O)(=O)c1cccc(-c2nn(-c3ccccc3)cc2/C=C2\SC(=S)N(CC(=O)O)C2=O)c1 52.5%
O=C(N/N=C/c1ccc(O)c(O)c1)C1c2ccccc2Oc2ccccc21 59.5%
Cc1coc2c(O)cc3c(c12)OC1(N2CCCCC2)C(=O)NCCCC31 (centres undefined) 59.5%
C/C=C\C=C\C(=O)N1CC2(CC(c3cccc(NC(=O)/C(C)=C\C)c3)=NO2)C[C@H]1C(N)=O (some centres undefined) 94.1%
Cn1c(=O)n(C)c2cc(NS(=O)(=O)c3ccc(F)cc3)ccc21 39%
Cc1ccc(NS(=O)(=O)c2cc3c(cc2C)NC(=O)CO3)cc1 80.8%
CC(=O)Nc1cccc(OCC(=O)/C=C2\N(C)c3ccccc3C2(C)C)c1 30.3%
CC1=C/C(=N\OS(=O)(=O)c2ccccc2)C=CC1=O 9.56%
S=c1[nH]nc(-c2cccs2)n1/N=C/c1cn(-c2ccccc2)nc1-c1ccc(Cl)cc1 39.3%
O=[N+]([O-])c1ccccc1Nc1ccc(O)cc1 41.2%
COc1cc2c(cc1O)[C@H](Cc1ccc(Oc3cc(C[C@@H]4NCCc5cc(OC)c(O)cc54)ccc3O)cc1)NCC2 46.7%
COC(=O)[C@@]1(Cc2ccccc2)[C@H]2c3cc(C(=O)N4CCCC4)n(Cc4ccc(C)o4)c3C[C@H]2CN1C(=O)c1ccccc1 69%
O=C(Nc1ccccc1)c1nnsc1S(=O)(=O)c1ccc(Cl)cc1 32.3%
COc1cccc(CNC(=O)CCC2CCCN(C(=O)c3cc(C)[nH]n3)C2)c1 (centres undefined) 58.5%
C=C(C)C(=O)O[C@H]1C/C(C)=C\C(=O)/C=C(\C)[C@H](O)[C@@H]2OC(=O)C(=C)[C@@H]21 45.7%
O=C(Cn1c(COc2ccccc2)nc2ccccc21)Nc1cc(Cl)c(Cl)cc1Cl 4.1%
NC(=O)COC(=O)/C=C/c1ccc2ccccc2n1 57.7%
O=S(=O)(c1ccc2ccccc2c1)N1CCN(S(=O)(=O)N2CCOCC2)CC1 35.8%
O=c1cc(CO)oc(C(Nc2cccc([N+](=O)[O-])c2)c2ccccn2)c1O (centres undefined) 37.9%
O=S(=O)(Nc1nccs1)c1ccc2c(c1)OCCO2 44.3%
O=C(COc1cc(Cl)c(Cl)cc1Cl)NCCc1ccccn1 41.2%
COc1ccc(CS(=O)/C(Cl)=C(/Cl)C(=O)Nc2ccc(OC)nc2)cc1 (centres undefined) 42.8%
CN(CCc1ccccc1)c1ccc([N+](=O)[O-])cn1 41.5%
O=S(=O)(c1ccc(F)cc1)N1CCN(C(=S)NCc2ccco2)CC1 38.3%
CN(C)c1nc(N)nc(CSc2nnnn2-c2cccc3ccccc23)n1 42.7%
Cn1c(SCC(=O)N/N=C/c2ccc(O)c(O)c2)nc2ccccc21 61.5%
CCCc1nc(N2CCN(C)CC2)c2sc(=S)n(-c3ccccc3)c2n1 39.2%
O=C(COC(=O)CCC(=O)c1cccs1)NCc1ccco1 33.7%
Cc1ccc(Cn2c(SCC(=O)N/N=C/c3ccccc3OCC(=O)O)nc3ccccc32)cc1 50.4%
N#Cc1nc(Cc2ccccc2)oc1NCCc1ccccc1 30.3%
CN(C)N=Nc1ccc2nc[nH]c2c1 85.6%
O=c1[nH]c(-c2cccs2)nc2ccccc12 -18.3%
Cc1ccc(N(C(=O)c2ccc(CN3CCOCC3)o2)C(C(=O)NCCC(C)C)c2cccs2)c(C)c1 (centres undefined) 33.7%
O=C(NCc1ccccn1)c1c(O)c2c([nH]c1=O)CCCC2 82.1%
Cc1ccc(C)c(S(=O)(=O)Nc2cccc(-n3cnnn3)c2)c1 64.8%
Cc1ccc(OS(=O)Nc2cccc3nccnc23)cc1 (centres undefined) 34.3%

Potency, active:
COc1ccc(-c2cn3ccc(C)cc3n2)cc1 12.6 µM
Cc1ccnc(NC(=O)c2ccoc2C)c1 14.1 µM
COc1cccc(/C=N\NC(=O)C2=NNC(=O)C2C)c1O (centres undefined) 17.8 µM
O=c1[nH]c2ccccc2n2c(-c3ccccc3)nnc12 25.1 µM
